The campaign covered roughly 48,000 compounds. About 13,000 (27%) showed an effect of 50% or more. This is one part of the list.
Each compound was assayed on Wolbachia pipientis (assay: Anti-Wolbachia Cell-Based Screen). Details: 5 µM.
Assay type: functional
Parameters: scale not given: in the data most compounds retested in dose-response had high values

Row | Structure (SMILES) | Percent Effect [%]
1 | O=C(C1CC=CC1)N1C[C@@H]2[C@@H](C1)OCC(=O)N2Cc1cccnc1 | -8.253
2 | CNC(=O)c1cccnc1NCc1ccc(Cn2cccn2)cc1 | -20.21
3 | Cn1c(=O)c2cc(C(=O)NCc3ccccn3)ccc2n(C)c1=O | 80.97
4 | Cc1ccc(NC(=O)N2CC[C@@H](O)C2)c(-c2nc(C3CC3)no2)c1 | 101.9
5 | CCOc1cc(/C=C/c2ncc(C(=O)O)s2)ccc1O | 7.127
6 | Cc1nc(C2CCCN(C(=O)COCc3ccccc3Cl)C2)no1 (stereo unspecified) | -13.21
7 | Cl.O=C(NCc1ccc(Cl)cc1)N1CCN(CC(O)C2CC2)CC1 (stereo unspecified) | 116
8 | CCc1nsc(N2CCN(Cc3ccno3)CC2)n1 | -4.168
9 | O=S1(=O)CCC(n2cc(CNc3ccccc3Br)cn2)C1 (stereo unspecified) | 3.444
10 | CC(=O)N(C)CC(=O)NC1(c2ccc(Br)cc2)CC1 | -3.81
11 | N#CC(NC(=O)c1cccc2c1OCCO2)c1ccc(F)cc1F (stereo unspecified) | -4.984
12 | CC(C)c1cccc(NC(=O)Cn2c(=O)n(C)c(=O)c3sccc32)c1 | 155.2
13 | CCn1c(CC2CCN(C(=O)c3cc(C(C)C)n[nH]3)CC2)n[nH]c1=O | -9.861
14 | COCC(=O)N1CCN(C(=O)C2(c3ccc(C)c(OC)c3)CC2)CC1 | 8.797
15 | COc1cccc2ccc(CN3CCN(c4ncccc4C)CC3)nc12 | 2.179
16 | COCCNC(=O)c1nc2c(s1)CCCN2c1ccc(C)nn1 | 1.037
17 | CCNc1ncc(C(=O)N[C@@H](C)[C@H](O)c2ccccc2)cn1 | -5.841
18 | CN(CC(=O)N1CC(C)(C)[C@](O)(C2CC2)C1)Cc1ccncc1 | -13.6
19 | O=C(CS(=O)(=O)c1ccccn1)NC1CCCc2ccccc21 (stereo unspecified) | 25.59
20 | Cc1nnc(N2C[C@H](OCC3CCCC3)[C@H]3OCCC[C@H]32)s1.O=C(O)C(F)(F)F | -7.444
21 | CN(Cc1ccc([S+](C)[O-])cc1)c1ccc(C(F)(F)F)cn1 (stereo unspecified) | -27.71
22 | Cc1ncsc1CCN1CCC(N(C)Cc2ncc(C(C)C)o2)C1 (stereo unspecified) | -3.966

Row | Structure (SMILES) | Percent Effect [%]
23 | COCCNC(=O)C1CN(C(N)=O)Cc2ccnn2C1 (stereo unspecified) | 100.3
24 | CS(=O)(=O)C1=C(O)C(=O)N(c2ccccc2)C1c1ccccc1 (stereo unspecified) | 110.5
25 | COCc1cc(CNC(=O)c2cccc3c2OCC3)n[nH]1 | -6.489
26 | O=C1NCC(C(=O)Nc2ncc(Cc3ccccc3)s2)N1 (stereo unspecified) | 107.9
27 | CN(C(=O)c1cccc(NCC(=O)O)c1)C(C1CC1)C1CC1 | 109.4
28 | Cc1ncsc1C(=O)N1CCN(Cc2ccccc2)CC1C (stereo unspecified) | 4.154
29 | CN(Cc1ncc(-c2ccccc2)o1)CC1CCCN1c1cccnn1 (stereo unspecified) | 1.26
30 | CNS(=O)(=O)c1cccc(C(C)NCc2ccc(C)c(C)c2)c1 (stereo unspecified) | -2.241
31 | CO[C@H]1CCN(c2ccc(C)nn2)[C@H]1Cc1cnn(C)c1 | -0.6949
32 | Cc1nc(CN(C)C(=O)Nc2cccc(COC(C)C)c2C)no1 | -7.168
33 | COCc1cccc(CNC(=O)c2c(C)noc2C(C)C)c1 | 76.98
34 | CN1CC2(CCCN(c3cc(N4CCCCC4)ncn3)C2)OC1=O (stereo unspecified) | -3.477
35 | O=C(CCNc1ncccn1)NCc1csc(Br)c1 | 22.34
36 | NC(=O)C1CCN(Cn2nc(-c3ccccc3)oc2=O)CC1 | -3.823
37 | CO[C@H]1CCN(S(=O)(=O)c2cccs2)[C@H]1Cc1cccnc1.O=C(O)C(F)(F)F | -2.032
38 | Cc1ccc(CS(=O)(=O)NCc2ccco2)cc1 | 3.7
39 | CS(=O)(=O)N1CCN(c2ccnc(N3CCCC3)n2)CC1 | -2.838
40 | CCOc1cccc2c1OCC(=O)N(c1ccc(N(C)C)cc1)C2 | 138.3
41 | Cc1cc(C[S+]([O-])CC(=O)NCc2ccccc2)no1 (stereo unspecified) | 111.1
42 | COc1c(NS(=O)(=O)c2cc(C)ccc2C)c(C)nn1C | 9.711
43 | Cn1c(Cn2cccn2)nnc1C1CCN(Cc2cccnc2N)CC1 | -0.4084
44 | O=C1CCC(C(=O)N2CCOC(Cc3cccc4ccccc34)C2)=NN1 (stereo unspecified) | -9.724

Row | Structure (SMILES) | Percent Effect [%]
45 | CCN1CCN(C(=O)CCC2CCN(C(C)CSC)CC2)CC1 (stereo unspecified) | 2.757
46 | Cc1ccccc1C(CC(=O)NCc1nnc(N)s1)c1ccccc1 (stereo unspecified) | 1.078
47 | O=C(O)C(F)(F)F.O=C(O)C(F)(F)F.O=C(O)C(F)(F)F.c1cnc(N2CCN(C3CCC[C@@H]4CN(CC5CC5)C[C@H]34)CC2)nc1 (stereo partly specified) | -9.573
48 | CS(=O)(=O)N1CCCC(Cc2cncc(Br)c2)CC1 (stereo unspecified) | 127
49 | CCNc1cc2c(nn1)CCN(C(=O)c1cc3c(s1)CCOC3)C2 | 6.196
50 | c1nc2c(c(N3CCOC(Cn4cncn4)C3)n1)CCC2 (stereo unspecified) | -6.426
51 | Cc1cnn(CC2CCCN2C(=O)c2sccc2-n2cnnn2)c1 (stereo unspecified) | 107.4
52 | COC(=O)CCNC(=O)c1c[nH]cc1-c1cccc(OC)c1 | 3.352
53 | COc1ncc(C2(O)CCN(Cc3cc(F)cc(F)c3)CC2)c(OC)n1 | 125.6
54 | CC(C)(C)OC(=O)N1CCC[C@H](NCc2cc[nH]c2)C1 | -5.919
55 | CCn1cc(CN2CCCC(c3[nH]ncc3S(C)(=O)=O)C2)cn1 (stereo unspecified) | 1.783
56 | OCCN1CCN(Cc2coc(-c3cccc(F)c3)n2)CC1 | 105.3
57 | CCC[C@H]1CN(Cc2nccn2C)C[C@@H]1NC(=O)C1(COC)CCC1 | -15.87
58 | COCCCN1CCC(NC(=O)C2CC2)CC1 | -0.3398
59 | CCN(CC)C(=O)CSc1ccc(C(F)(F)F)cn1 | 0.9721
60 | CN(c1ccccc1C(=O)O)S(=O)(=O)c1cccc2cccnc12 | -35.11
61 | CC1CCN(c2ncc(C#N)c(N)n2)CC1 | 102.6
62 | COc1ccc(Oc2cncc(C3CCCN3C(C)=O)n2)cc1 (stereo unspecified) | -16.34
63 | CN1CCCN(C(C(=O)O)c2ccc3c(c2)OCO3)CC1 (stereo unspecified) | -6.004
64 | Cl.Cl.Cn1cc(C(=O)NCc2cncc3c2CCN(CC2CC2)C3)cn1 | 108.8
65 | O=C(O)C(F)(F)F.O=C(O)C(F)(F)F.c1cnn(CCCO[C@@H]2CC[C@H]3[C@H]2OCCN3CC2CCOCC2)c1 | 107.9
66 | CC(C)c1nc(C2CCCN2c2cnc3ccccc3n2)no1 (stereo unspecified) | -9.022

Row | Structure (SMILES) | Percent Effect [%]
67 | COCCN(CCOC)Cc1nc2c(cnn2C)c(=O)[nH]1 | 107.8
68 | COc1ccccc1-c1nnc([C@H]2CCN(C(=O)C3CC3)C2)o1 | -2.817
69 | Cc1cc(C(=O)NCc2cccnc2OC(C)C)no1 | -0.04653
70 | COCc1noc(-c2ccc(N(C)Cc3ccc(C)o3)nc2)n1 | -8.335
71 | CN(C)S(=O)(=O)N1CC[C@H]2OCC[C@@]2(COc2cccnc2)C1.O=C(O)C(F)(F)F | 7.883
72 | CC(C)(C)NC(=O)[C@@H]1CNC[C@]12Cc1ccccc1C(=O)N2 | 114.2
73 | CNCc1n[nH]c(=O)n1CC1CCCCC1 | 9.971
74 | Cc1ccc(N2CCCc3sc(C(=O)NCc4ccncc4)nc32)nn1 | -3.066
75 | Cc1cc(CN(C)Cc2ncc(C(C)(C)C)o2)no1 | 71.54
76 | Cc1ccn2ncc(C(=O)N3CCCC(c4cc(C)[nH]n4)C3)c2n1 (stereo unspecified) | 1.6
77 | CCS(=O)(=O)CC(=O)Nc1ccc2oc(C3CC3)nc2c1 | -4.895
78 | Cc1n[nH]c(C2CN(C(=O)c3ccc(Cl)o3)CCO2)n1 (stereo unspecified) | -21.06
79 | COCCN1C(=O)[C@]2(CC[C@@H]3CN(S(=O)(=O)CC(C)C)C[C@@H]32)N=C1C | -14.47
80 | COc1ccc(S(=O)(=O)NCC(c2cccn2C)N(C)C)c(C)c1 (stereo unspecified) | 5.566
81 | COc1cccc2c1OCC(C(=O)N1CCC(N3CCOC3=O)CC1)C2 (stereo unspecified) | -3.402
82 | CC(C)SCC(=O)N1CCc2c(nc(N(C)C)nc2N(C)C)C1 | -6.369
83 | O=C(O)C(F)(F)F.O=C1CC[C@H]2[C@H](CCN2c2ncc(F)cn2)N1c1ccccc1 | 111.8
84 | CN(C)CC(=O)N1C[C@@H]2CC[C@H](Oc3ccccc3Cl)[C@@H]2C1 | -7.066
85 | O=C(O)C(F)(F)F.O=C(O)C(F)(F)F.O=C1CCC2(CCN(Cc3ccc(F)cc3)CC2)N1CCN1CCCC1 | 100.3
86 | Cc1ccccc1C(=O)NC1CCN(Cc2ncc(C(C)(C)C)o2)CC1 | 19.24
87 | O=C(O)C(F)(F)F.c1cnc(N2CCO[C@H]3[C@H](OCC4CCOCC4)CC[C@@H]32)nc1 | 109.2
88 | Cn1c(=O)oc2ccc(NC(=O)N3CCc4ccccc4C3)cc21 | 3.021

Row | Structure (SMILES) | Percent Effect [%]
89 | Cc1ccc(OCC(=O)NCC(C)C)nc1 | 0.1298
90 | CN(CCc1ccncc1)Cc1nccn1Cc1ccccc1 | 0.009024
91 | O=C(c1coc(-c2ccccc2)n1)N1CCS(=O)(=O)CC1 | -26.15
92 | CCc1c(NCc2cccnc2)cnn1CC(C)C | -15.31
93 | Cn1nc(CNC(=O)c2ccc(OC(F)(F)F)cc2)c2c1CCOC2 | 101.2
94 | CN(C)C(=O)CC1CC2(CCN(C(=O)N(C)C)CC2)Oc2ccccc21 (stereo unspecified) | -10.67
95 | Cc1cc(C(F)(F)F)nn1C(C)C(=O)Nc1ccncc1 (stereo unspecified) | 11.57
96 | CS(=O)(=O)N1CC[C@]2(O)CCN(c3cc(C#N)ccn3)C[C@@H]2C1 | -2.197
97 | Cc1cc(O)cc(=O)n1CCCC(=O)Nc1n[nH]c2ccccc12 | 106.8
98 | Cc1ccoc1C(=O)N1CC[C@@]2(C[C@H](NS(C)(=O)=O)CCO2)C1 | -10.72
99 | O=C(NCCCn1cncn1)c1ccc(-c2ccco2)[nH]c1=O | 2.326
100 | CCOCC1CN(Cc2ccc(OC)cc2)Cc2nn(C)cc21.O=C(O)C(F)(F)F (stereo unspecified) | 11.5
101 | CCOc1ccccc1Oc1ccc(CN)cn1 | 5.762
102 | Cc1cc(O)nc(C2CCN(C(=O)CO)CC2)n1 | 98.46
103 | CC(=O)Nc1nc(-c2ccc(F)cc2)c[nH]1 | 8.711
104 | O=C(C1CCC1)N1CC[C@@H]2CN(Cc3cccnc3)S(=O)(=O)[C@@H]2CC1 | 102.5
105 | CCc1cnc(N2CC3(CCN(S(=O)(=O)C4CC4)C3)C2)nc1 | -6.098
106 | Cc1cc(OCC(=O)NC(C)c2ccc(N3CCOCC3)cc2)no1 (stereo unspecified) | -0.3596

Reference: ChEMBL document CHEMBL3988442, “University of Dundee, Small-Polar-MMV Screening Library” (2021)
